Data on eight molecules can be found in PubChem BioAssay (NCI).

SMILES strings stand for the structures. The panel holds about 83,000 compounds, 20% with a hit somewhere; the sample as a whole holds those more often.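 In brief: 96-well plates, 48 h treatment, single concentration, percent growth endpoint.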 Values without a mark were called inactive. Calls of active or inactive are those of the source. How the source made its calls: active means growth percent below 10; inactive means the rest.

What all share (experiment): NCI-60 one-dose screen, 48 h (100 = growth as untreated, 0 = no growth, -100 = all killed)
Settings in all cases: 10 µM unless noted

Test [1] concerns MOLT-4 leukemia.
The test system of test [2] is SR leukemia.
The test system of test [3] is RPMI-8226 leukemia.
Test [4] deals with OVCAR-8 ovarian.
Test [5] deals with OVCAR-5 ovarian.
In test [6] the test system is OVCAR-4 ovarian.
The subject of test [7] is SK-OV-3 ovarian.
The test system of test [8] is IGROV1 ovarian.
Test [9] has as its system OVCAR-3 ovarian.
In test [10] the test system is HS 578T breast.
Test [11] relates to NCI/ADR-RES ovarian.
Test [12] deals with T-47D breast.
Test [13] deals with BT-549 breast.
For test [14], the system named is MDA-MB-435 melanoma.
Test [15] concerns SW-620 colon.
For test [16], the system named is HCT-116 colon.
For test [17], the system named is HCC-2998 colon.
For test [18], the system named is KM12 colon.
The subject of test [19] is MCF7 breast.

Regarding `O=C1C2C(C(=O)[N]1[Hg][c]1cccs1)C1(Cl)C(Cl)=C(Cl)C2(Cl)C1(Cl)Cl` (stereo not drawn), the growth was 3.08% (active) in test [1]; 1.72% (active) in test [2]; -11.4% (active) in [3]; 11.9% in [4]; 13.7% in test [5]; 37.3% in test [6]. The growth was 102% in test [7]; 0.499% (active) in test [8]; -91.1% (active) in [9]; 42% in test [10]; 21% in test [11]; -78.5% (active) in test [12]. Besides, the growth was -1.18% (active) in test [13]; 7.41% (active) in test [14]; -40.4% (active) in [15]; -31.9% (active) in test [16]; 49.7% in [17]; 87.3% in test [18].
Regarding `N#C[Se]Cc1cc(-c2ccccc2)n(-c2ccc(S(N)(=O)=O)cc2)n1`, the growth is -28.4% (active) in test [1]; -32.5% (active) in [2]; -33.5% (active) in [3]; 6.01% (active) in test [4]; -42.6% (active) in [5]; 2.52% (active) in test [6]. For the same molecule, the growth is -42.6% (active) in test [7]; -35.6% (active) in test [8]; -80.6% (active) in test [9]; -17.6% (active) in test [10]; 35.4% in [11]; -1.52% (active) in [12]. In addition, the growth in [13] was -34.6% (active); in test [14], -28.8% (active); in test [15], -18.4% (active); in test [16], -59.4% (active); in [17] it was 25.1%; in test [18], -78.9% (active).
With `CC(=O)O[C@H](C[C@H](C(C)C)N(C)C(=O)[C@@H](NC(=O)[C@H]1CCCCN1C)C(C)(C)C)c1nc(C(=O)N[C@@H](Cc2ccccc2)C[C@H](C)C(=O)O)cs1`, the growth in test [1] was 6.26% (active); in [2], 2.59% (active); in [3], 16.8%; in [4], 8.74% (active); in [5], 32%; in test [6] it was 41.6%. For the same molecule, the growth was 28.6% in test [7]; 18.9% in [8]; -14.6% (active) in test [9]; 16.7% in [10]; 12.3% in test [11]; 45.6% in test [12]. The growth in test [13] was -23.6% (active); in test [14], -47% (active); in test [15], 24.5%; in test [16] it was 0.775% (active); in test [17] it was 8.37% (active); in [18] it was 6.93% (active).
Regarding `CCOC(=O)[C@@H](C)C[C@H](Cc1ccccc1)NC(=O)c1csc([C@@H](C[C@H](C(C)C)N(C)C(=O)[C@H](CCC(C)C)NC(=O)[C@H]2CCCCN2C)OC(C)=O)n1`, the growth in test [1] was 10.3%; in [2], 4.32% (active); in test [3], 12.6%; in test [4], 18%; in [5], 28.2%; in [6] it was 48.2%. For the same molecule, the growth in [7] was 2.1% (active); in test [8] it was 26.1%; in test [9] it was -1.34% (active); in test [10], 5.53% (active); in test [11] it was 4.75% (active); in [12], 64.9%. In addition, the growth is -24.5% (active) in test [13]; -1.75% (active) in test [14]; 25.4% in test [15]; 10% in [17]; 13.9% in test [18].
Turning to `Cc1ccc(C(=O)NCCCOc2ccc(N)cc2Cl)cc1S(=O)(=O)F`, the growth in test [1] is 79.7%; in [2], 87.9%; in test [3], 85.6%; in test [4], 101%; in test [5], 102%; in test [6], 97.5%. The growth in test [7] was 82.1%; in test [8] it was 95.5%; in [9] it was 98.8%; in [10], 98%; in [11] it was 103%; in test [12] it was 81.9%. For the same molecule, the growth is 98% in test [13]; 90.9% in [14]; 104% in test [15]; 98.9% in test [16]; 106% in [17]; 90.8% in test [18].
Turning to `C[C@]12CC[C@H]3[C@@H](C[C@@H]4SC(Nc5ccccc5)=N[C@@]45CC(O)CC[C@]35C)[C@@H]1CCC2O` (stereo partly drawn), the growth is 6.79% (active) in test [1]; 8.06% (active) in [2]; -32.3% (active) in test [3]; -8.95% (active) in test [4]; 92.2% in test [5]; 64.1% in test [6]. Moreover, the growth was 89.6% in [7]; 11.2% in test [8]; -31.6% (active) in test [9]; 3.65% (active) in test [10]; 36.3% in [11]; 16.3% in test [12]. Further, the growth in [13] was 19.2%; in test [14], 3.47% (active); in [15] it was -19.4% (active); in test [16], -81.5% (active); in test [17], 98.2%; in test [18], 15.6%.
Regarding `CNC(=O)Oc1cccc(C(F)(F)F)c1`, the growth in [1] is 97.1%; in test [2], 111%; in test [3] it was 87.4%; in [4] it was 87.6%; in [5], 114%; in test [6], 114%. For the same molecule, the growth is 108% in [7]; 120% in test [8]; 125% in [9]; 121% in test [10]; 109% in test [11]; 98.9% in test [12]. Also, the growth in test [13] is 108%; in test [14], 126%; in [15], 104%; in [16] it was 107%; in test [17], 113%; in [18], 110%.
Regarding `COc1ccc(C2=N[C@@H](Cc3ccccc3)C(=O)Nc3ccsc32)cc1`, the growth in test [1] was 35.7%; in [2], 8.97% (active); in [3], 41.7%; in [4] it was 70.4%; in [5], 84.1%; in [6], 69.9%. Besides, the growth is 67.4% in [7]; 66% in test [8]; 3.83% (active) in test [9]; 65.4% in test [10]; 28.4% in test [11]; 61.1% in test [12]. For the same molecule, the growth in [13] was 51.7%; in test [15] it was 37.6%; in test [19] it was 24.1%; in [16], 27.5%; in test [17] it was 81.5%; in [18], 39.1%.
